# Source: PubChem (several laboratories)
# esBAF inh = blocks esBAF chromatin remodeling in mouse ES cells; reporter increase, % at 12.5 µM; 350,000 tested, 2% active; Bmi1-luciferase knock-in reporter, 24 h; 100% = twice the neutral-well signal; AID 602393; in the data active means activation above about 40%; inconclusive means no clear call, values can overlap the other calls;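 further: 0% = median of the plate's neutral control wells and 100% = double that signal; a rise in the Bmi1 reporter signal indicates esBAF inhibition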
# MITF TRPM1 HTS = MITF TRPM1 promoter activation in melanoma cells; activation, % at 12.5 µM; SK-MEL-5 TRPM1-promoter luciferase, 24 h; % of positive control, neutral wells = 0; 300,000 tested, 0.75% active;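 active means mean activation of at least 80% with every replicate also reaching 80%; inconclusive means mean reaches 80% but some replicate falls short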;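 further: 0% = neutral control wells and 100% = parthenolide positive control wells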
# Wnt act = Wnt/beta-catenin pathway activation | 300,000 tested, 1.2% active | Wnt/beta-catenin reporter cell assay, activator, plate reader | activation, % at 9.35 µM | AID 743398; in the data active means activation above about 30%, passing the limit was not always enough; inconclusive means no clear call, values can overlap the other calls;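 further: 0% = neutral control wells and 100% = positive control wells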
# APOBEC3G inh = APOBEC3G (human) deaminase inhibition | inhibition, % at 20 µM | 330,000 tested, 0.28% active | Q9HC16 | recombinant A3G, ssDNA deamination FAM/TAMRA fluorescence | AID 493012;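 active means inhibition of at least 40% at 20 µM, with no more than 30% in the related APOBEC3A deaminase screen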;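 further: plate controls were DMSO wells with A3G for no effect and wells lacking A3G enzyme for full effect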
# PHOSPHO1 block = PHOSPHO1 (human) inhibition; inhibition, % at 13.3 µM; recombinant PHOSPHO1, absorbance phosphatase assay; AID 1565; 290,000 tested, 1.1% active; in the data active means inhibition above about 60%
# Target sequence (Q8TCT1 whole entry, looked up): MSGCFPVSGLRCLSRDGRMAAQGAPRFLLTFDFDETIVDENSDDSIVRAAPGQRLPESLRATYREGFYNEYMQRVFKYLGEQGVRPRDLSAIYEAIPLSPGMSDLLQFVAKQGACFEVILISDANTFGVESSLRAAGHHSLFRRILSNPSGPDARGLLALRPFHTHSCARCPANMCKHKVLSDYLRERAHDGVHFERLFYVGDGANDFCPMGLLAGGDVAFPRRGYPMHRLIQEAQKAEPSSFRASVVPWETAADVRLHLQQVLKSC
# A3A deaminase = inhibitors of human APOBEC3A DNA deaminase. P31941. recombinant A3A, FAM/TAMRA ssDNA deamination fluorescence. inhibition, % at 20 µM. 330,000 tested, 0.41% active. AID 493011;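 active means at least 40% inhibition at 20 µM here, with at most 30% in a related deaminase screen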;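 further: plate controls were A3A with DMSO for no effect and wells lacking A3A enzyme for full effect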
# Target sequence (P31941 whole entry, looked up): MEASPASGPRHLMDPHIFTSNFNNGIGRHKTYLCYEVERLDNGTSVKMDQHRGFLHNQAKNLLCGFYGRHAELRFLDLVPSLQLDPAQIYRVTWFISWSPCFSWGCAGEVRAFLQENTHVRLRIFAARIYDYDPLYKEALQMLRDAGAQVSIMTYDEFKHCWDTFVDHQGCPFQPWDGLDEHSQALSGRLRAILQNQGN
# Numbers without * were called inactive; ? = inconclusive; . = no result shown. A selection: hits, their analogues and other compounds. The true share with any hit is near 3.6%.
SMILES,esBAF inh,MITF TRPM1 HTS,Wnt act,APOBEC3G inh,PHOSPHO1 block,A3A deaminase
O=C(Nc1ccc(O)cc1)c1ccc(NC(=O)c2cccs2)cc1,33,73,23,2,36,-7
Cc1nn(CC(=O)Nc2ccc(Cl)cn2)c(C)c1[N+](=O)[O-],-5,0,1,-5,-2,-1
CCc1ccc(OCc2ccc(C(=O)NCc3ccccn3)o2)cc1,46*,21,.,0,28,2
Cc1cc(C(=O)CSc2nnc(-c3ccncc3)n2-c2ccccc2)c(C)n1C,.,.,.,-7,77*,-2
Cc1cc(NC(=O)Nc2ccc(Cl)cc2)no1,47*,44,8,-1,14,0
CCOc1nc(-c2ccc(OC)cc2)ccc1-c1noc(C)n1,2,9,.,-2,-3,-1
COc1ccc2c(c1)CC/C(=C/c1ccncc1)C2=O,10,-4,.,-6,-17,-3
Cc1ccc(C(=O)NNC(=O)c2ccco2)cc1,51*,49,21,-1,-9,2
Cc1ccc2nc(NC(=S)NC(=O)c3cccs3)sc2c1,51*,21,.,-3,-36,1
COc1ccc(N2CSC3=C(C#N)C(c4ccc(OC)c(OC)c4)CC(=O)N3C2)c(OC)c1 (stereo unspecified),10,.,3,38,57,1
COc1ccccc1C#Cc1ccc2c(c1)O[C@H](CN(C)C(C)=O)[C@@H](C)CN([C@@H](C)CO)S2(=O)=O,-1,.,.,.,.,.
CO[C@H]1CN(C)C(=O)c2cc(NS(=O)(=O)c3ccc(C)cc3)ccc2OC[C@H](C)N(Cc2nccs2)C[C@H]1C,8,.,.,.,.,.
COc1ccc(OCC(=O)Nc2nc3ccccc3[nH]2)cc1,49*,55,.,-5,-16,-1
C=CC[n+]1c(-c2ccc(C)cc2)csc1Nc1c(C)n(C)n(-c2ccccc2)c1=O,11,-5,-1,-4,48,-1
O=C(Nc1ccccc1Cc1ccccc1)c1ccncc1,-1,16,-1,-4,25,-2
O=C(NCc1ccc(Cl)cc1)c1cnn2ccccc12,60*,96*,9,-6,-7,-3
O=C(Nc1ccccc1)OCCCc1ccccc1,57*,56,?,-5,9,-5
CC(NC(=O)COC(=O)c1cc([N+](=O)[O-])ccc1N1CCOCC1)c1ccc(F)cc1 (stereo unspecified),.,5,-5,-5,.,7
CCc1ccc(C(=O)COC(=O)c2cccs2)cc1,34,?,62*,-2,23,6
CN(Cc1ccccc1)S(=O)(=O)c1ccc(Cl)c(C(=O)NCCCN2CCOCC2)c1,-2,-3,57*,2,.,4
CNC(=O)c1ccc(NC(=O)CC23CC4CC(CC(C4)C2)C3)cc1,0,0,-1,-5,19,3
CCN1CCN(C(=O)c2cc3c(OC)c(OC)c(OC)cc3[nH]2)CC1,-3,8,-3,-6,36,2
Cc1ccc(N(C)/N=C/c2ccc(Cl)cc2Cl)nn1,42*,99*,2,2,34,2
CCOC(=O)c1[nH]c2cc(OC)c(OC)cc2c1NC(=O)c1ccc2c(c1)OCO2,.,4,.,-4,68*,0
C[C@@H]1CN([C@@H](C)CO)S(=O)(=O)c2ccc(/C=C/c3ccccc3)cc2O[C@@H]1CN(C)CC1CC1,-4,.,.,.,.,.
SMILES,esBAF inh,MITF TRPM1 HTS,Wnt act,APOBEC3G inh,PHOSPHO1 block,A3A deaminase
CCOC(=O)c1ccc(NS(=O)C23CC4CC(CC(C4)C2)C3)cc1 (stereo unspecified),64*,12,.,9,6,-3
COc1cc(OC)c(OC)cc1C=Cc1ccc2ccccc2n1,.,.,6,.,.,.
Cc1ccc(-c2nn3c(C)nnc3s2)cc1NC(=O)c1ccc(-c2cccc(Cl)c2)o1,-1,11,-18,9,13,4
COc1cccc(C=O)c1OCCCOc1cccc2cccnc12,?,.,5,15,4,-3
Cc1cc(Br)ccc1OCc1nc(-c2cccnc2)no1,85*,.,38*,-2,-10,1
COc1ccc(CC(=O)Nc2ccc(-c3cn4cccc(C)c4n3)cc2)cc1OC,7,-9,.,2,-24,2
Cc1c(Cl)sn(-c2ccc(Cl)cc2)c1=O,-8,-97,-10,44*,-20,-2
CCCC(=O)Nc1ccc2oc(-c3cncc(Br)c3)nc2c1,12,97*,-1,-4,-11,2
Cc1nc2nc(N)nc(OCc3ccccc3)c2nc1C,.,.,50*,-6,.,-2
C[C@H](CO)N1C[C@H](C)[C@@H](CN(C)S(=O)(=O)c2cn(C)cn2)Oc2ccc(NC(=O)Nc3ccc(C(F)(F)F)cc3)cc2CC1=O,-4,.,.,.,.,.
Cc1noc(C)c1NC(=O)N(C)C[C@@H]1Oc2ccc(N(C)C)cc2C(=O)N([C@@H](C)CO)C[C@@H]1C,0,.,.,.,.,.
O=C(Oc1ccccc1/C=C\C(=O)c1cc2ccccc2o1)c1cccc(F)c1,.,11,.,-2,-29,4
O=C(Nc1ccc2nsnc2c1)c1ccc2c(c1)OCO2,-8,62,-1,-3,1,1
Cc1cc(C(=O)Nc2cccc3c2O[C@H](CN(C)C(=O)Nc2ccccc2)[C@H](C)CN([C@@H](C)CO)C3=O)n(C)n1,-2,.,.,.,.,.
Cc1ccc(C23CC4CC(CC(CN)(C4)C2)C3)cc1,.,-7,7,.,60*,.
CCOc1cc(-c2ccccc2)nc(N)n1,47*,24,.,-2,13,-2
C[C@H](CO)N1C[C@H](C)[C@@H](CN(C)Cc2ccc(C(=O)O)cc2)OCCCC[C@H](C)Oc2ccc(NC(=O)c3ccncc3)cc2C1=O,-5,.,.,.,.,.
CCN(CC)S(=O)(=O)c1ccc(NC(=O)c2ccccn2)cc1,48*,69,22,0,-29,1
O=C(c1ccccc1-c1nc(-c2ccccc2)no1)N1CCCC1,57*,2,11,0,-4,-2
Cc1cccc(OCC(=O)Nc2ccc3c(c2)OCO3)c1C,12,.,10,-3,11,-4
C[C@@H]1CN([C@H](C)CO)C(=O)c2cc(/C=C/c3ccccc3)cnc2O[C@@H]1CN(C)Cc1ccc2c(c1)OCO2,-8,.,.,.,.,.
CO[C@@H]1CN(C)C(=O)c2cc(NC(=O)Cc3ccccc3)ccc2OC[C@@H](C)N(C(=O)c2ccccc2F)C[C@@H]1C,-2,.,.,.,.,.
Cc1ccccc1OCc1nnc(SCC(=O)NCc2ccco2)n1C,-9,-5,-2,-12,36,-5
Cc1nc2sc(-c3ccccc3)cc2c(=O)n1-n1cccc1,48*,102*,.,-2,18,0
C[C@H](CO)N1C[C@H](C)[C@H](CN(C)C(=O)Nc2cccc3ccccc23)Oc2ccc(NC(=O)Cc3cn(C)c4ccccc34)cc2CC1=O,-6,.,.,.,.,.
Cc1ccccc1NC(=O)COC(=O)c1ccc(S(C)(=O)=O)c([N+](=O)[O-])c1,.,-14,-6,-5,60*,-1
CN(c1ccc(O)cc1)S(=O)(=O)c1ccc2ccccc2c1,58*,33,0,-7,11,-1
